{"source": "PubChem BioAssay AID2314", "about": "(National Center for Advancing Translational Sciences (NCATS), 2010)", "note": "About 37,000 (12%) of roughly 300,000 compounds were called active. The sample as a whole holds a higher share of actives than the screen did. Unmarked numbers belong to inactive results. Cut-off read from the data, not from the text of the source: active = max response mostly above about 13% (no sharp cut-off); inactive = mostly below about 14%.", "data": [{"experiment": "Cycloheximide Counterscreen for Small Molecule Inhibitors of Shiga Toxin; note: read at 38.3 µM for the half of the compounds with a filed dose; 0% is about no effect", "conditions": "cell reporter, cycloheximide protein synthesis inhibition counterscreen; active compounds read high", "values": [{"smiles": "COc1ccccc1NC(=O)COc1ccc(C(=O)OCC(=O)N(C(C)C)C(C)C)cc1OC", "max response": "-3.62%"}, {"smiles": "O=C(C1CCCO1)N1CCN(S(=O)(=O)c2ccc(Br)cc2)CC1", "note": "(stereo not drawn)", "max response": "-1.38%"}, {"smiles": "COc1ccc2oc(C(=O)NCc3ccco3)c(C)c2c1", "max response": "31.4% (active)"}, {"smiles": "O=C(O)c1ccc(/C=C2/SC(=S)N(c3cccc(C(F)(F)F)c3)C2=O)cc1", "max response": "-7.16%"}, {"smiles": "Cc1cc(=O)n2[nH]c(-c3sccc3-n3c(C)ccc3C)cc2n1", "max response": "5.31%"}, {"smiles": "O=C(O)C1CCCCC1C(=O)N1CCN(S(=O)(=O)c2ccc(F)cc2)CC1", "note": "(stereo not drawn)", "max response": "-2.39%"}, {"smiles": "COc1ccc(C(=O)N[C@H](C(=O)NCc2ccccc2)C(C)C)cc1", "max response": "1.24%"}, {"smiles": "Cc1no[n+]([O-])c1COc1ccccc1/C=C1\\NC(=S)NC1=O", "max response": "5.18%"}, {"smiles": "O=Cc1cn(-c2ccccc2)nc1-c1ccccn1", "max response": "3.16%"}, {"smiles": "CCc1nn(CCCC(=O)Nc2ccc(C)cc2C)c(=O)c2cc3occc3n12", "max response": "0.647%"}, {"smiles": "CCNC(=O)Nc1ccc(S(=O)(=O)Nc2cnc(C)nc2C)cc1", "max response": "-7.45%"}, {"smiles": "NC(=O)C1(C(N)=O)OC1c1ccc(Cl)cc1Cl", "note": "(stereo not drawn)", "max response": "-2.97%"}, {"smiles": "O=C(NCCC1=CCCCC1)C1CCN(Cc2cnn(-c3ccccc3)c2-n2cccc2)CC1", "max response": "18.2%"}, {"smiles": "Cc1ccc(C)c(S(=O)(=O)N2CCCOC2CNC(=O)C(=O)NC2CCCCC2)c1", "note": "(stereo not drawn)", "max response": "7.6%"}, {"smiles": "COC(=O)c1ccc(NC(=O)CSc2nnc(CNc3ccc(OC)cc3)n2C)cc1", "max response": "15.4% (active)"}, {"smiles": "CC1CCN(c2ccc([N+](=O)[O-])c(SCCO)c2)CC1", "max response": "1.83%"}, {"smiles": "COc1ccc(CS(=O)/C(Cl)=C(/Cl)C(=O)Nc2ccc(OC)nc2)cc1", "note": "(stereo not drawn)", "max response": "-16.6%"}, {"smiles": "CCOc1cc(/C=N/O)ccc1OCc1ccccc1F", "max response": "30.7% (active)"}, {"smiles": "Cc1ccc(S(=O)(=O)c2nc(-c3cccs3)oc2NCc2cccnc2)cc1", "max response": "7.52%"}, {"smiles": "O=C(Cc1ccccc1)n1nc(-c2ccccc2)nc1NCc1ccco1", "max response": "15.3% (active)"}, {"smiles": "COc1ccc(-c2cc(=O)oc3cc(OCC(=O)N[C@@H](Cc4c[nH]c5ccccc45)C(=O)O)ccc23)cc1", "max response": "0.573%"}, {"smiles": "CCN(CC)c1ccc(/C=N/Nc2nc(C)cc(C)n2)c(O)c1", "max response": "22.2% (active)"}, {"smiles": "Cc1cnc(NC(=O)Cn2cnc3c2c(=O)n(C)c(=O)n3C)s1", "max response": "-4.16%"}, {"smiles": "COc1ccc(S(=O)(=O)n2nc(C)c(S(=O)(=O)N3CCOCC3)c2C)cc1", "max response": "-1.99%"}, {"smiles": "COc1ccc(N2CCN(C(C)=C3C(=O)c4ccccc4C3=O)CC2)cc1", "max response": "40.7% (active)"}, {"smiles": "O=C(CCCO)N/N=C/c1cc(Br)ccc1O", "max response": "-2.8%"}, {"smiles": "CC(C)(C)NS(=O)(=O)c1ccc(NC(=O)C2CCCO2)cc1", "note": "(stereo not drawn)", "max response": "-3.65%"}, {"smiles": "CC(NC(=O)CSc1nc2c(cc1C#N)CN(C)CC2)c1ccccc1", "note": "(stereo not drawn)", "max response": "-4.77%"}, {"smiles": "CC1CCCC(C)N1/N=C/c1ccccc1OC(F)F", "note": "(stereo not drawn)", "max response": "7.52%"}, {"smiles": "O=C(Cc1ccc(S(=O)(=O)N2CCCC2)s1)NC1CCCCCC1", "max response": "0.894%"}, {"smiles": "CC(C(=O)N1CCN(c2ccccc2F)CC1)c1ccc([N+](=O)[O-])cc1", "note": "(stereo not drawn)", "max response": "-0.676%"}, {"smiles": "CCOc1cccc(-n2nnnc2-c2ccc(OC)cc2)c1", "max response": "-3.31%"}, {"smiles": "COC(=O)CN1C(=O)[C@H]2[C@@H](/C=C/c3ccccc3)N3C(=O)CN(CC4CC4)C(=O)[C@@]3(Cc3ccccc3)[C@H]2C1=O", "max response": "0.35%"}, {"smiles": "Cn1ccc(=NC=C(C#N)C#N)c2ccccc21", "max response": "1.04%"}, {"smiles": "C[C@@H]1C[C@@H]2O[C@H]2/C=C\\C=C\\C(=O)Cc2c(Cl)c(O)cc(O)c2C(=O)O1", "max response": "8.16% (active)"}, {"smiles": "Cc1nc(NC2=NC(C(=O)Nc3ccc(Cl)cc3)CC(=O)N2)nc2ccccc12", "note": "(stereo not drawn)", "max response": "-1.93%"}, {"smiles": "O=C(N/N=C/c1cccc([N+](=O)[O-])c1)c1ccncc1", "max response": "11% (active)"}, {"smiles": "CCOC(=O)C1=C(C)NC(=S)NC1c1cccs1", "note": "(stereo not drawn)", "max response": "-2.57%"}, {"smiles": "CN(C)c1ccc(/C=C2\\NC(=S)N(Cc3ccccc3)C2=O)cc1", "max response": "16.3% (active)"}, {"smiles": "CCn1c(SCC(=O)Nc2ccc(S(=O)(=O)Nc3onc(C)c3C)cc2)nnc1-c1ccccc1", "max response": "5.03%"}, {"smiles": "CCOc1ccc(NC(=O)CCC(=O)NNC(=O)NC2CCCCC2)cc1", "max response": "-3.92%"}, {"smiles": "COC(=O)c1cc(NC(=O)c2ccco2)ccc1N1CCOCC1", "max response": "-1.96%"}, {"smiles": "c1ccc(-c2ccc(OCCN3CCOCC3)cc2)cc1", "max response": "47.6% (active)"}, {"smiles": "COc1cccc2sc(N(CCCN(C)C)C(=O)CCS(=O)(=O)c3ccccc3)nc12", "max response": "11.6%"}, {"smiles": "Cc1cnc(CN(C)C(=O)CC2C(=O)NCCN2Cc2cccc(F)c2F)[nH]1", "note": "(stereo not drawn)", "max response": "3.11%"}, {"smiles": "COc1ccc(NC(=O)N2CCCC(C(=O)Nc3ccccc3OC)C2)cc1", "note": "(stereo not drawn)", "max response": "-2.82%"}, {"smiles": "CCSc1nsc(NC(=O)Nc2cccc(C(C)=O)c2)n1", "max response": "47.8% (active)"}, {"smiles": "COc1ccc(CC(=O)Nc2nc(-c3ccc(F)c(F)c3)cs2)cc1OC", "max response": "-6.69%"}]}]}
